# In the library only some 7.8% were active in any assay of this set; here they are far more common.
# Marburg entry inh – Marburg virus entry inhibition | Marburg virus pseudotyped entry inhibition, cell reporter | Potency, µM (titrated, usually from 37.8 µM), for inactives: at the top dose activity change, negative = inhibition, actives largely listed as inhibitors | 300,000 tested, 1.8% active; calls by dose curve; tested in HEK293 cells; note: potency is the fitted concentration of half-maximal effect
# HCMV antiviral – inhibitors of human cytomegalovirus. HFF cells, HCMV-luciferase reporter, 72 h; stronger effect = lower value. activity change, negative = inhibition, % at 57.5 µM. 410,000 tested, 4.5% active; in the data active = activity change below about -60%; inconclusive = no clear call, values can overlap the other calls; inactive = above about -39%
#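 Compounds were evaluated in HFFs infected with an HCMV luciferase reporter virus (MOI 1 PFU/cell). Luciferase in lysates collected 72 h post infection served as the replication measure.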
# HCV inhibitor – blocks hepatitis C virus. Potency, µM (titrated, usually from 41.8 µM), for inactives: top-dose activity change, negative = inhibition, actives largely listed as inhibitors. 340,000 tested, 3.4% active. Huh7.5.1 HCVcc-Cre infection, luciferase reporter, 44 h. AID 651820; active = well fitted inhibition curve with a large enough effect; inconclusive = small, poorly fitted or top-dose-only effect, or another doubt; inactive = no such curve, though single readings can be large or run the other way; note: potency is the fitted concentration of half-maximal effect
#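 Cells seeded at 1,000/well and cultured 4 h, then compounds added followed by HCVcc-Cre virus (~0.5 moi). After 44 h further culture, luciferase substrate was added, plates held 15 min at room temperature, and luminescence read for 15 sec.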
# Lassa entry inh – blocks Lassa virus binding to or entry into cells. Lassa virus pseudotype entry inhibition, cell reporter. Potency, µM (series often up to 37.9 µM), without a hit: at the top dose activity change, negative = inhibition, most hits filed as inhibitors. 300,000 tested, 1.2% active. AID 540256; calls by dose curve; tested in HEK293 cells; note: potency is the fitted concentration of half-maximal effect; nearly all actives have a fitted effect of over 50% in size
# VACV Venus inh – inhibitors of vaccinia virus (Venus reporter) | Vaccinia virus Venus reporter expression, fluorescence | 330,000 tested, 0.46% active | Potency, µM (highest dose often 36.5 µM), without a hit: at the highest dose activity change, negative = inhibition, hits mostly inhibitors; calls by dose curve; tested in A549 cells; note: potency is the fitted concentration of half-maximal effect; nearly all actives have a fitted effect of over 30% in size
# VACV mCherry inh – inhibitors of vaccinia virus infection (mCherry reporter signal); 310,000 tested, 0.63% active; Vaccinia virus mCherry reporter infection, fluorescence; Potency, µM (top dose mostly 36.5 µM), for the others: at the highest dose activity change, negative = inhibition, actives largely listed as inhibitors; calls by dose curve; tested in A549 cells; note: potency is the fitted concentration of half-maximal effect; nearly all actives have a fitted effect of over 35% in size
# * = called active by the depositor; i = inactive; u = inconclusive; x = no result given; [ ] = dose if it differs, or a comment. % is set by controls: 0 for no effect and ±100 for the full control effect.
SMILES,Marburg entry inh,HCMV antiviral,HCV inhibitor,Lassa entry inh,VACV Venus inh,VACV mCherry inh
Cc1ccnc(NC(=O)c2oc3ccccc3c2C)c1,u,0.2,u,3.55µM*,-8.6%,i
COc1ccc(CCNC(=O)CCc2c(C)c3ccc(O)c(C)c3oc2=O)cc1,-4.6%[46.1 µM],-20.4,x,-7.3%[46.1 µM],-9.4%,-9.7%
COC(=O)C(C)Sc1nc(NCc2ccccc2)nc(N(C)C)n1 (stereo not given),9.3%[46.1 µM],-34.2,3.16µM*,12.2%,-9.8%,i
CCOC(=O)c1cc(C)n(CCc2ccccc2)c1C,-1.6%[46.1 µM],-1.1,u,-3.3%,u,i
CCOc1cc(/C=C2/NC(=O)N(Cc3ccccc3F)C2=O)ccc1O,15.8µM*,-60.6*,10µM*,-25.0%,-27.8%,x
Nc1c(Cl)nc(-c2ccccc2)nc1Cl,x,-72.2*,u,x,-5.6%,i
COc1ccc(-c2cc(C(F)(F)F)nc(N3CCN(C)CC3)n2)cc1OC,11.6µM*,13.8,u,-27.1%,-20.1%,-11.5%
NC(CS)C(=O)O (stereo not given),x,x,x,x,-9.5%,-17.8%
CCCN1[C@@H]2c3cccc(=O)n3C[C@H]1[C@H](CO)[C@H]2C(=O)OC,x,-1.2,x,x,x,x
CC(=O)N(O)c1ccc(/C=C2\C=Cc3ccccc32)cc1,x,x,x,x,-7.0%,-17.1%
COc1c(-c2ccc(O)cc2)oc2cc(O)cc(O)c2c1=O,x,-5.2,u,x,u,20µM*
O=C(NCC1CCCO1)c1ccc2c(=O)n(Cc3ccc(Cl)cc3)c(=S)[nH]c2c1 (stereo not given),u,-10.8,10.0%,u,-0.2%,i
C[C@H](c1ccccc1)N1C[C@@H](COCc2ccccc2)Oc2cc(N3CC[C@H](O)C3)ccc2S1(=O)=O,x,-76.2*,x,x,-4.9%,i
CCOc1ccccc1C(=O)Nc1cc(Cl)ccc1O,-15.9%,33.8,7.08µM*,11.0%,u,u
CC1(C)CC(=O)C(N=Nc2cc(C(F)(F)F)ccc2Cl)=C(O)C1,x,-62.5*,-19.2%,x,x,x
O=C(Nc1ccc(F)cc1)c1cccn1-c1nnc(N2CCCCC2)s1,x,0.0,x,6.7%[46.1 µM],-5.4%,-6.1%
COC1=C(C(=O)c2ccccc2)C(=O)[C@@]2(CC=C(C)C)CC(C#N)C[C@@]1(CC=C(C)C)C2=O (stereo not given in full),-16.4%[14.2 µM],x,x,-36.0%[14.3 µM],x,x
O=C(OCC(=O)N1CCN(C(=O)c2ccco2)CC1)c1cn(-c2ccccc2)nc1-c1ccccc1,-19.5%,7.1,2.82µM*,u,u,x
Clc1ccc(-c2ccc(/C=N/Nc3cc(N4CCOCC4)nc(N4CCOCC4)n3)o2)cc1,6.31µM*,-34.2,u,6.1%,-11.6%,x
Cc1cc(C)n(CCC(=O)N/N=C/c2c(O)ccc3ccccc23)n1,x,-83.3*,u,x,x,x
CC(=O)Nc1ccc(N(C(=O)Cc2c[nH]c3ccccc23)C(C(=O)NC2CCCCC2)c2ccco2)cc1 (stereo not given),-16.4%,u,u,5.8µM*,u,-34.5%
COc1ccc(C(C(=O)NCC2CCCO2)N(Cc2cccs2)C(=O)c2snc(C(N)=O)c2N)cc1 (stereo not given),3.16µM*,-101.3*,u,u,24.5%,1.3%
CCN(CC)C(=O)CN1C(=O)/C(=C/c2ccccc2)SC1=S,x,-63.1*,u,x,-7.2%,-21.3%
Cn1cccc1/C=N/NC(=O)c1sc2ccccc2c1Cl,15.5%,-102.2*,-14.8%,-21.3%,-23.9%,x
O=C(Nc1ccc(CN2CCOCC2)cc1)c1ccc(Cl)cc1,x,u,1.4%,x,x,x
COc1ccc(Cl)cc1NC(=O)CN(C1CCCCC1)S(C)(=O)=O,-11.5%,24.0,4.47µM*,11.7%,x,x
CCOc1cc(-c2nnc(SCC(=O)NCc3ccccc3)nc2-c2ccc(OC)c(OCC)c2)ccc1OC,x,-74.5*,x,u,u,u
COC(=O)c1ccc(N=C2S/C(=C\c3cc(C)n(-c4cccnc4)c3C)C(=O)N2C)cc1,u,0.2,3.55µM*,u,-18.2%,x

# Source: PubChem
